# Only some compounds are listed: those with a hit (about 3.9% of all), similar ones and a draw of the others.
# HGIII-sPLA2 inh: human group III sPLA2 inhibitors, primary screen, biochemical, QFRET, BODIPY PC-A2 liposome substrate | inhibition, % at 12.2 µM | actives 0.56% (n = 370,000) | QFRET BODIPY PC-A2 liposome hydrolysis, fluorescence;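 active = inhibition above mean plus 3 SD of compounds lying within the high and low control bounds, cut at about 19% in these data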;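 note: 0% = median of test compound wells and 100% = no enzyme DMSO wells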
# HIF act: HIF pathway transcriptional activators, primary screen, cell-based, U2OS HRE-luciferase, luminescence; U2OS HRE-luciferase reporter; normalized: DMSO 0%, desferrioxamine 100%; activation, % at 7.5 µM (by protocol); actives 0.32% (n = 300,000); AID 1910, 2009;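 active = mean activation of at least 10% of the iron chelator positive control signal, with at least half of replicates also reaching 10%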
# Yeast superoxide: reduction of superoxide in aged yeast, primary screen, HTS; S. cerevisiae aged cells, superoxide DHE fluorescence; hits give low values; superoxide response (% of plate mean), % at 10 µM; actives 0.18% (n = 330,000); AID 2690, 2010;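 active = superoxide response under a set limit, about three screen SD below normal, cut at about 65% in these data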;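 note: yeast aged for seven days with compound at 30 °C before DHE staining; 100% = average MFI of all compound-treated wells on the plate with controls excluded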
# AHR activator: AHR activators, primary screen, cell-based, luminescence, luciferase reporter, human; Aryl hydrocarbon receptor (Homo sapiens), P35869; AHR-responsive luciferase reporter cells; activation, % at 5 µM; actives 2.5% (n = 320,000); AID 2796, 2010; in the data active = activation above about 47%;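 note: 0% = vehicle wells and 100% = reference agonist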
# PLCb3 inh: human PLC-beta3 inhibitors, primary screen, biochemical, fluorescence. 1-phosphatidylinositol 4,5-bisphosphate phosphodiesterase beta-3 (Homo sapiens), Q01970. Purified PLC-beta3, fluorogenic substrate. inhibition, % at 12.2 µM. actives 0.18% (n = 370,000); in the data active = inhibition above about 11%;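 note: 0% = median of compound wells on plate and 100% = full blocker control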
# PLCg1 inh: PLC-gamma1 enzyme inhibitors, primary screen, biochemical, fluorescence, purified enzyme; 1-phosphatidylinositol 4,5-bisphosphate phosphodiesterase gamma-1 (Homo sapiens), P19174; fluorogenic substrate; inhibition, % at 12.2 µM; actives 0.84% (n = 370,000); in the data active = inhibition above about 9.5%
# * = called active by the depositor; i = inactive; / = no result shown.
SMILES,HGIII-sPLA2 inh,HIF act,Yeast superoxide,AHR activator,PLCb3 inh,PLCg1 inh
Cc1cc(C(F)(F)F)c(C#N)c(SCC(=O)Nc2nc3ccccc3s2)n1,-5,0,99,57*,-196,-168
O=C(Nc1ccc2c(c1)OCO2)c1ccc(Br)o1,4,2,94,129*,5,6
COC(=O)C1=C(C)N(Cc2cccc(C(F)(F)F)c2)C(=NCc2cc(OC)c(OC)c(OC)c2)NC1c1cccc(C(F)(F)F)c1 (stereo not given),-17,/,/,/,-4,-2
C=CCNc1ncnc2c1[nH]c1ccc(C)cc12,5,2,95,105*,-52,-42
CN(C)c1ccc(-c2nc3ccccn3c2/N=C/c2ccc(Br)cc2)cc1,3,0,97,47*,i,i
COc1cccc(C(=O)Nc2ccc(C3CC3(Cl)Cl)cc2)c1 (stereo not given),-15,2,112,73*,-3,-2
CCOc1ccc(C(=O)NC(C(=O)NCC2CCCO2)C(C)C)cc1 (stereo not given),3,0,98,0,-9,-3
CCc1c(C)nc2cc(-c3cccc(Br)c3)[nH]n2c1=O,3,-5,84,70*,-6,-1
COc1nc(-c2ccncc2)nc2ccccc12,-1,-1,98,75*,1,0
Cc1cc(C(=O)N/N=C/c2cccc([N+](=O)[O-])c2)c(C)o1,6,0,98,72*,6,7
COc1cc(/C=N/NC(=S)Nc2cccnc2)cc(OC)c1OC,4,0,97,62*,-1,1
Cc1ccc(N2CC(C(=O)Nc3ccc(C)c(S(=O)(=O)N(C)C)c3)CC2=O)cc1 (stereo not given),-12,-1,110,-1,5,0
CCN(CC)c1ccc(NC(=O)/C=C/c2cc(Br)ccc2OC)cc1,-7,0,116,55*,-11,-10
CCOC(=O)Cc1csc(NC(=O)Nc2cccc(OC)c2)n1,-10,0,59*,2,-3,0
O=c1cc(-c2ccccc2)oc2cc(O)c(O)c(O)c12,6,/,68,15,-9,-5
CCC1(C)CN=C(c2ccccc2)NC1 (stereo not given),3,/,/,/,3,5
O=C(Nc1ccc(Cl)cc1)NN1CC(=O)N(c2cccc(C(F)(F)F)c2)CC1=O,2,29*,107,3,1,8
O=C(CSc1nnc(-c2ccc(Cl)cc2)n1Cc1ccco1)c1cccs1,-5,0,90,87*,-20,-12
COc1ccc(S[C@]2(C(=O)N(C)C)CC(=O)N(c3ccc(C#N)cc3)[C@@H]2c2ccc(OC)cc2)cc1,-14,/,/,/,2,7
Cc1cc(-c2n[nH]c(=S)n2-c2ccccc2)nn1C,1,0,103,3,7,5
O=C(Nc1ccc(OC(F)F)cc1)c1cc(S(=O)(=O)N2CCOCC2)ccc1F,0,0,108,12,-4,-1
Cc1nc2c(-c3ccc(Cl)cc3)cnn2c(N)c1-c1ccc(F)cc1,-3,0,94,15,-93,-65
CC(C)c1ccc(NC(=O)O[C@H]2CC[C@@]34CCCN3C(=O)CCC[C@H]4[C@H]2C)cc1,2,/,/,/,2,0
O=c1c2[nH]c3ccccc3c2ncn1C1CCCCC1,2,6,90,48*,-1,0
COc1ccccc1-n1c(=O)oc2ccc(Cl)cc2c1=O,-3,/,99,68*,-32,-23
SMILES,HGIII-sPLA2 inh,HIF act,Yeast superoxide,AHR activator,PLCb3 inh,PLCg1 inh
Cc1ccc(Nc2nc(N)nc(N)c2N=O)cc1Cl,6,/,/,/,-3,-1
C(=N\Nc1nc(Nc2ccccc2)nc(Nc2ccccc2)n1)/c1cccnc1,2,1,84,142*,-3,6
Cc1ccc(NC(=O)Nc2ccon2)cc1,3,1,/,/,-6,-2
O=C(NCC1CCCO1)c1cc(-c2ccc(F)cc2)no1 (stereo not given),5,14*,95,12,-5,0
CCOC(=O)CC[C@H](NC(=O)[C@@H]1CC=C[C@@H]2CCN(Cc3ccc(Cl)cc3)C(=O)[C@@H]21)C(=O)OCC,2,/,/,/,-5,0
COC(=O)C1CCN(C(=O)CN2C(=O)NC(CC(C)C)C2=O)CC1 (stereo not given),1,/,87,1,-3,-3

# Compound activity: PubChem BioAssay, several laboratories
